Data taken from PubChem BioAssay (Tox21).
Inconclusive results are not listed. Unmarked numbers belong to inactive results. Active and inactive are the calls of the source. Unless noted, the call rests on the fitted dose curve.

Test system: not listed separately
Assay: qHTS assay to identify small molecule antagonists of the thyroid receptor (TR) signaling pathway (AID 743065; active means well fitted inhibition curve with a large enough effect in the repeat runs; further: nearly all actives have a fitted effect of over 55% in size; further: potency means the concentration at half of the fitted maximal effect)
Settings: GH3.TRE-Luc, T3-stimulated luciferase inhibition, 23.5 h; series mostly up to 70.3 µM; activity, negative = inhibition: at the top concentration
Outline: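 GH3.TRE-Luc rat pituitary cells (two TREs driving luciferase) were dosed with compound, then stimulated with 1 nM T3 (final) for 23.5 h at 37 C. ONE-Glo luminescence was the read-out, with CellTiter-Fluor fluorescence as the cytotoxicity counter-screen.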
On the % scale 0 is the no-effect control and ±100 the full control effect.

Structure (SMILES)	Potency	activity, negative = inhibition [%]
c1ccc2c(c1)Sc1ccccc1N2CCN1CCCC1	29.8 µM (active)	–
O=C(O)C1CCCN1 (centres undefined)	–	12.7
CCCCC(=O)OCC(=O)[C@]1(O)Cc2c(O)c3c(c(O)c2[C@@H](O[C@H]2C[C@H](NC(=O)C(F)(F)F)[C@H](O)[C@H](C)O2)C1)C(=O)c1c(OC)cccc1C3=O	5.96 µM (active)	–

Test system: thyroid hormone receptor (rat, GH3 cells)
Assay: qHTS assay to identify small molecule agonists of the thyroid receptor (TR) signaling pathway (AID 743066)
Settings: GH3.TRE-Luc cells, TR agonist luciferase, 24 h; series mostly up to 83.9 µM; activation: at the top concentration

Structure (SMILES)	activation
CN[C@@H]1CCc2[nH]c3ccc(C(N)=O)cc3c2C1	-1.13%
FC(F)(F)C(F)(F)C(F)(F)C(F)(F)C(F)(F)C(F)(F)F	0.142%
Nc1ncnc2c1ncn2CCOCP(=O)(O)O	1.73%
CCCCCCCCCCCCCCCC(=O)OC[C@@H](NC(=O)C(Cl)Cl)[C@H](O)c1ccc([N+](=O)[O-])cc1	-0.315%
C/C(=C(\CCOC(=O)c1ccccc1)SS/C(CCOC(=O)c1ccccc1)=C(/C)N(C=O)Cc1cnc(C)nc1N)N(C=O)Cc1cnc(C)nc1N	-6.14%
CCOc1cc(-c2nccc3cc(OC)c(OC)cc23)cc(OCC)c1OCC	-2.84%
CCOC(=O)[C@H](CCc1ccccc1)N[C@@H](C)C(=O)N1CC2(C[C@H]1C(=O)O)SCCS2	0.115%
CC(=O)N=c1sc(S(N)(=O)=O)nn1C	1.25% [at 39.4 µM]
CN1[C@@H]2CCC[C@H]1CC(NC(=O)c1nn(C)c3ccccc13)C2 (some centres undefined)	-3.74%
CCC[C@@]1(CCc2ccccc2)CC(O)=C([C@H](CC)c2cccc(NS(=O)(=O)c3ccc(C(F)(F)F)cn3)c2)C(=O)O1	-6.48%
CCCCc1cc2c(=O)c(C(=O)OC)c[nH]c2cc1OCc1ccccc1	0.568%
CCCCCCCCCCCCCCCCCC(=O)[O][Al]	0.089%
C/C=C(/CC[C@@H](C)[C@H]1CC[C@H]2C3=CC[C@H]4[C@H](C)[C@@H](O)CC[C@]4(C)[C@H]3CC[C@]12C)C(C)C	-6.69%
COc1ccccc1N1CCN(CCCC(=O)c2ccc(F)cc2)CC1	-3.11%
C[C@H](N)C(=O)N[C@@H](C)P(=O)(O)O	-0.0741%
O=P(O)(O)C(Sc1ccc(Cl)cc1)P(=O)(O)O	-0.627%
Cc1cccc(Nc2ncccc2C(=O)O)c1C	0.956%
CCCCCC(O)/C=C/C=O (centres undefined)	0.299%
N[C@H](CCC(=O)O)C(=O)O	2.43%
CC(O)CN(C)C (centres undefined)	2.83%
Cc1ccc(C2(O)CCN(CCCC(=O)c3ccc(F)cc3)CC2)cc1	-5.04%
CO[C@H]1O[C@@H]2O[C@@]3(C)CC[C@H]4[C@H](C)CC[C@@H]([C@H]1C)[C@@]24OO3	-0.0975%
O=C(O)[C@@H](O)[C@H](O)[C@H](O)[C@@H](O)C(=O)O (tested in a mixture with another compound)	0.142%
NS(=O)(=O)c1cc2c(cc1Cl)NC(Cc1ccccc1)NS2(=O)=O (centres undefined)	-0.0439%
c1cnc2cc3c(cc2n1)[C@@H]1CNC[C@H]3C1	-0.526%
NCCCC[C@H](NC(=O)[C@@H]1CCCN1C(=O)[C@@H]1CSSC[C@H](N)C(=O)N[C@@H](Cc2ccccc2)C(=O)N[C@@H](Cc2ccccc2)C(=O)N[C@@H](CCC(N)=O)C(=O)N[C@@H](CC(N)=O)C(=O)N1)C(=O)NCC(N)=O	-0.873%
c1ccc2c(c1)Sc1ccccc1N2CCN1CCCC1	-6.21%
O=C(O)C1CCCN1 (centres undefined)	1.03%

Target: Estrogen receptor (Homo sapiens) (UniProt P03372)
Sequence (P03372 whole entry, looked up): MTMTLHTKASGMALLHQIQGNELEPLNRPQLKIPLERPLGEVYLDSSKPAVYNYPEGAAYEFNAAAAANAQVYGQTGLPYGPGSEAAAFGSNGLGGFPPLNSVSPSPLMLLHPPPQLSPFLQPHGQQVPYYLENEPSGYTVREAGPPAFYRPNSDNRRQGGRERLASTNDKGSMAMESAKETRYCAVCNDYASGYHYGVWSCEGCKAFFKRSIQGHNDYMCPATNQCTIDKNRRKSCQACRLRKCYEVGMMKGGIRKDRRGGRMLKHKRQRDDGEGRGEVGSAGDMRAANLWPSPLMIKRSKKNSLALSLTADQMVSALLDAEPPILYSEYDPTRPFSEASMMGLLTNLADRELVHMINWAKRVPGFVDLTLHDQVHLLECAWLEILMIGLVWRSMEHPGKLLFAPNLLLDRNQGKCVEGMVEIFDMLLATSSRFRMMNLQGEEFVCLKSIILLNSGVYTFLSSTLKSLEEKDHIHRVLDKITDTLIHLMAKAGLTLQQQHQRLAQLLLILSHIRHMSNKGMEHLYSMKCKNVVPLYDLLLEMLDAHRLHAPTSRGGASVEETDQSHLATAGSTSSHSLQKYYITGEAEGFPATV
Assay: qHTS assay to identify small molecule antagonists of the estrogen receptor alpha (ER-alpha) signaling pathway (AID 743069; active means well fitted curve in the direction sought with a large enough effect in the signal ratio in the repeat runs, not every such curve was filed as active; the % refers to the signal ratio)
Settings: HEK293 ER-alpha-UAS-bla, beta-lactamase ratio, antagonist mode; series mostly up to 69.4 µM; activity, negative = inhibition: at the top concentration
Outline: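 In this cell-based reporter format, GripTite HEK293 cells harbouring ER-alpha-UAS-bla were grown overnight with 2% charcoal-stripped FBS, dosed with DMSO-dissolved compounds, then challenged with 17beta-estradiol. After 18 hr at 37C, beta-lactamase activity was detected by FRET fluorescence.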

Structure (SMILES)	activity, negative = inhibition
FC(F)(F)C(F)(F)C(F)(F)C(F)(F)C(F)(F)C(F)(F)F	8.18%
Nc1ncnc2c1ncn2CCOCP(=O)(O)O	2.32%
CCCCCCCCCCCCCCCC(=O)OC[C@@H](NC(=O)C(Cl)Cl)[C@H](O)c1ccc([N+](=O)[O-])cc1	-17.9%
C/C(=C(\CCOC(=O)c1ccccc1)SS/C(CCOC(=O)c1ccccc1)=C(/C)N(C=O)Cc1cnc(C)nc1N)N(C=O)Cc1cnc(C)nc1N	-13.7%
CC(=O)N=c1sc(S(N)(=O)=O)nn1C	5.3% [at 32.6 µM]
CN1[C@@H]2CCC[C@H]1CC(NC(=O)c1nn(C)c3ccccc13)C2 (some centres undefined)	-1.79%
COC1=C(C(=O)O)N2C(=O)[C@@H](NC(=O)[C@H](N)C3=CCC=CC3)[C@H]2SC1	-10.7%
CCCCc1cc2c(=O)c(C(=O)OC)c[nH]c2cc1OCc1ccccc1	-28.3%
CCCCCCCCCCCCCCCCCC(=O)[O][Al]	-26.2%
C[C@H](N)C(=O)N[C@@H](C)P(=O)(O)O	5.91%
N[C@H](CCC(=O)O)C(=O)O	17.6%
CC(O)CN(C)C (centres undefined)	14.3%
Cc1ccc(C2(O)CCN(CCCC(=O)c3ccc(F)cc3)CC2)cc1	-9.01%
CO[C@H]1O[C@@H]2O[C@@]3(C)CC[C@H]4[C@H](C)CC[C@@H]([C@H]1C)[C@@]24OO3	-15.8%
CC1=C(/C=C/C(C)=C/C=C/C(C)=C/C(=O)Oc2c(C)c(C)c3c(c2C)CC[C@@](C)(CCC[C@H](C)CCC[C@H](C)CCCC(C)C)O3)C(C)(C)CCC1	15.8%
NS(=O)(=O)c1cc2c(cc1Cl)NC(Cc1ccccc1)NS2(=O)=O (centres undefined)	-11%
c1cnc2cc3c(cc2n1)[C@@H]1CNC[C@H]3C1	-15.5%
NCCCC[C@H](NC(=O)[C@@H]1CCCN1C(=O)[C@@H]1CSSC[C@H](N)C(=O)N[C@@H](Cc2ccccc2)C(=O)N[C@@H](Cc2ccccc2)C(=O)N[C@@H](CCC(N)=O)C(=O)N[C@@H](CC(N)=O)C(=O)N1)C(=O)NCC(N)=O	0.283%
